# Measured values reported in PMC5540273 (PLoS ONE, 2017).
# Several values for one entry are separate records, joined by “and”; a condition that tells them apart may be missing. Equal entries are not always repeated. Where two headings read alike, the source gives them in different places.
# Assays:
# PRKCQ = settings: n = 1
# PRKD1 = settings: concentration: 1 μM, replicates: in singlicate; n = 1
# PRKD2 = settings: n = 1
# PRKD3 = settings: n = 1
# PRKG1 = settings: n = 1
# PRKG2 = settings: n = 1
# PRKR = test system: T1, PRKR; settings: n = 1
# T1 construct: gene EIF2AK2
# PRKX = settings: n = 1
# PRP4 = settings: n = 1
# PYK2 = test system: T2, PYK2; settings: n = 1
# T2 construct: gene PTK2B
# QSK = settings: n = 1
# RAF1 = settings: n = 1
# RET = settings: n = 1
# RIOK1 = settings: n = 1
# RIOK2 = settings: n = 1
# RIOK3 = settings: n = 1
# RIPK1 = settings: n = 1
# RIPK2 = settings: n = 1
# RIPK4 = settings: n = 1
# RIPK5 = settings: concentration: 1 μM, replicates: in singlicate; n = 1
# [1] = concentration: 1 μM, replicates: in singlicate
# [2] = concentration: 1 μM,replicates: in singlicate, 1 µM
# 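Note: KINOMEscan kinase panel screen.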
compound,measurement,setting,value
Cc1cc(NCC(c2ccccc2)c2ccccc2)nc(NCc2ccc(C(F)(F)F)cc2)n1 [GW497681],%Inh,PRKCQ; [1],0%
same,%Inh,PRKD1,0%
same,%Inh,PRKD2; [1],6%
same,%Inh,PRKD3; [1],0%
same,%Inh,PRKG1; [1],0%
same,%Inh,PRKG2; [1],0%
same,%Inh,PRKR; [1],0%
same,%Inh,PRKX; [1],6%
same,%Inh,PRP4; [1],29%
same,%Inh,PYK2; [1],6%
same,%Inh,QSK; [1],0%
same,%Inh,RAF1; [1],18%
same,%Inh,RET; [1],0%
same,%Inh,RIOK1; [1],22%
same,%Inh,RIOK2; [1],0%
same,%Inh,RIOK3; [1],9%
same,%Inh,RIPK1; [1],0%
same,%Inh,RIPK2; [1],9%
same,%Inh,RIPK4; [1],0%
same,%Inh,RIPK5,0%
Cl.O=C(Nc1cccc(-c2nn3ncccc3c2-c2ccnc(Nc3cccnc3)n2)c1)c1c(F)cccc1F [GSK312879],%Inh,PRKCQ; [1],25%
same,%Inh,PRKD1,0%
same,%Inh,PRKD2; [1],0%
same,%Inh,PRKD3; [1],25%
same,%Inh,PRKG1; [1],16%
same,%Inh,PRKG2; [1],0%
same,%Inh,PRKR; [1],0%
same,%Inh,PRKX; [1],3%
same,%Inh,PRP4; [1],11%
same,%Inh,PYK2; [1],0%
same,%Inh,QSK; [1],0%
same,%Inh,RAF1; [1],87%
same,%Inh,RET; [1],31%
same,%Inh,RIOK1; [1],31%
same,%Inh,RIOK2; [1],11%
same,%Inh,RIOK3; [1],0%
same,%Inh,RIPK1; [1],0%
same,%Inh,RIPK2; [1],18%
same,%Inh,RIPK4; [1],15%
same,%Inh,RIPK5,0%
CS(=O)(=O)c1ccc(-c2nc3n(c2-c2ccncc2)CCC3)cc1 [SKF-105942],%Inh,PRKCQ; [1],0%
same,%Inh,PRKD1,3%
same,%Inh,PRKD2; [1],0%
same,%Inh,PRKD3; [1],0%
same,%Inh,PRKG1; [1],0%
same,%Inh,PRKG2; [1],5%
same,%Inh,PRKR; [1],0%
same,%Inh,PRKX; [1],2%
same,%Inh,PRP4; [1],11%
same,%Inh,PYK2; [1],0%
same,%Inh,QSK; [1],0%
same,%Inh,RAF1; [1],16%
same,%Inh,RET; [1],0%
same,%Inh,RIOK1; [1],0%
same,%Inh,RIOK2; [1],0%
same,%Inh,RIOK3; [1],0%
same,%Inh,RIPK1; [1],0%
same,%Inh,RIPK2; [1],0%
same,%Inh,RIPK4; [1],100%
same,%Inh,RIPK5,2%
Nc1ncnc2[nH]c(-c3ccccc3)nc12 [AH5015],%Inh,PRKCQ; [1],0%
same,%Inh,PRKD1,0%
same,%Inh,PRKD2; [1],0%
same,%Inh,PRKD3; [1],9%
same,%Inh,PRKG1; [1],6%
same,%Inh,PRKG2; [1],0%
same,%Inh,PRKR; [1],0%
same,%Inh,PRKX; [1],0%
same,%Inh,PRP4; [1],30%
same,%Inh,PYK2; [1],0%
same,%Inh,QSK; [1],0%
same,%Inh,RAF1; [1],42%
same,%Inh,RET; [1],0%
same,%Inh,RIOK1; [1],0%
same,%Inh,RIOK2; [1],4%
same,%Inh,RIOK3; [1],0%
same,%Inh,RIPK1; [1],16%
same,%Inh,RIPK2; [1],6%
same,%Inh,RIPK4; [1],17%
same,%Inh,RIPK5,8%
Nc1nc(-c2nccs2)c(-c2ccnc3ccccc23)s1 [GW693542],%Inh,PRKCQ; [1],39%
same,%Inh,PRKD1,42%
same,%Inh,PRKD2; [1],14%
same,%Inh,PRKD3; [1],12%
same,%Inh,PRKG1; [1],8%
same,%Inh,PRKG2; [1],0%
same,%Inh,PRKR; [1],0%
same,%Inh,PRKX; [1],10%
same,%Inh,PRP4; [1],20%
same,%Inh,PYK2; [1],16%
same,%Inh,QSK; [1],0%
same,%Inh,RAF1; [1],15%
same,%Inh,RET; [1],37%
same,%Inh,RIOK1; [1],24%
same,%Inh,RIOK2; [1],6%
same,%Inh,RIOK3; [1],38%
same,%Inh,RIPK1; [1],0%
same,%Inh,RIPK2; [1],14%
same,%Inh,RIPK4; [1],5%
same,%Inh,RIPK5,0%
CSc1nn2c(=O)cc(N3CCOCC3)nc2n1Cc1cccc(C(F)(F)F)c1C [GSK2363608],%Inh,PRKCQ; [2],0% and 66%
same,%Inh,PRKD1,0%
same,%Inh,PRKD2; [2],7% and 4%
same,%Inh,PRKD3; [2],21% and 0%
same,%Inh,PRKG1; [2],39% and 1%
same,%Inh,PRKG2; [2],16% and 0%
same,%Inh,PRKR; [2],5% and 0%
same,%Inh,PRKX; [2],36% and 0%
same,%Inh,PRP4; [2],32% and 12%
same,%Inh,PYK2; [2],0% and 17%
same,%Inh,QSK; [2],55% and 8%
same,%Inh,RAF1; [2],14% and 11%
same,%Inh,RET; [2],19% and 56%
same,%Inh,RIOK1; [2],37% and 10%
same,%Inh,RIOK2; [2],19% and 5%
same,%Inh,RIOK3; [2],39% and 0%
same,%Inh,RIPK1; [2],26% and 0%
same,%Inh,RIPK2; [2],0% and 14%
same,%Inh,RIPK4; [2],22% and 13%
same,%Inh,RIPK5,0%
CCn1c(-c2ccccn2)nc2cnccc21 [SB-736398],%Inh,PRKCQ; [1],14%
same,%Inh,PRKD1,0%
same,%Inh,PRKD2; [1],0%
same,%Inh,PRKD3; [1],1%
same,%Inh,PRKG1; [1],0%
same,%Inh,PRKG2; [1],3%
same,%Inh,PRKR; [1],0%
same,%Inh,PRKX; [1],100%
same,%Inh,PRP4; [1],46%
same,%Inh,PYK2; [1],9%
same,%Inh,QSK; [1],0%
same,%Inh,RAF1; [1],18%
same,%Inh,RET; [1],24%
same,%Inh,RIOK1; [1],4%
same,%Inh,RIOK2; [1],0%
same,%Inh,RIOK3; [1],0%
same,%Inh,RIPK1; [1],0%
same,%Inh,RIPK2; [1],0%
same,%Inh,RIPK4; [1],15%
same,%Inh,RIPK5,0%
COc1ccccc1-c1ccc2c(NC(=O)C3CC3)n[nH]c2n1 [SB-711239],%Inh,PRKCQ; [1],9%
same,%Inh,PRKD1,0%
same,%Inh,PRKD2; [1],11%
same,%Inh,PRKD3; [1],30%
same,%Inh,PRKG1; [1],27%
same,%Inh,PRKG2; [1],22%
same,%Inh,PRKR; [1],7%
same,%Inh,PRKX; [1],25%
same,%Inh,PRP4; [1],53%
same,%Inh,PYK2; [1],0%
same,%Inh,QSK; [1],16%
same,%Inh,RAF1; [1],38%
same,%Inh,RET; [1],11%
same,%Inh,RIOK1; [1],20%
same,%Inh,RIOK2; [1],9%
same,%Inh,RIOK3; [1],0%
same,%Inh,RIPK1; [1],10%
same,%Inh,RIPK2; [1],33%
same,%Inh,RIPK4; [1],0%
same,%Inh,RIPK5,0%
Cc1nnc(-c2ccc3occ(-c4ccc(S(C)=O)cc4)c3c2)[nH]1 (stereo not shown),%Inh,PRKCQ; [1],0%
same,%Inh,PRKD1,0%
same,%Inh,PRKD2; [1],4%
same,%Inh,PRKD3; [1],0%
same,%Inh,PRKG1; [1],0%
same,%Inh,PRKG2; [1],0%
same,%Inh,PRKR; [1],0%
same,%Inh,PRKX; [1],51%
same,%Inh,PRP4; [1],10%
same,%Inh,PYK2; [1],26%
same,%Inh,QSK; [1],3%
same,%Inh,RAF1; [1],4%
same,%Inh,RET; [1],31%
same,%Inh,RIOK1; [1],13%
same,%Inh,RIOK2; [1],31%
same,%Inh,RIOK3; [1],0%
same,%Inh,RIPK1; [1],100%
same,%Inh,RIPK2; [1],13%
same,%Inh,RIPK4; [1],0%
same,%Inh,RIPK5,0%
Cc1cccc(-c2cc(Nc3ccncc3)c3ccccc3n2)n1 [GSK223675],%Inh,PRKCQ; [1],0%
same,%Inh,PRKD1,91.1%
same,%Inh,PRKD2; [1],96%
same,%Inh,PRKD3; [1],100%
same,%Inh,PRKG1; [1],0%
same,%Inh,PRKG2; [1],0%
same,%Inh,PRKR; [1],0%
same,%Inh,PRKX; [1],16%
same,%Inh,PRP4; [1],19%
same,%Inh,PYK2; [1],14%
same,%Inh,QSK; [1],0%
same,%Inh,RAF1; [1],6%
same,%Inh,RET; [1],0%
same,%Inh,RIOK1; [1],19%
same,%Inh,RIOK2; [1],0%
same,%Inh,RIOK3; [1],29%
same,%Inh,RIPK1; [1],0%
same,%Inh,RIPK2; [1],6%
same,%Inh,RIPK4; [1],21%
same,%Inh,RIPK5,6%
COc1ccc2nc(-c3cccc(C)n3)nc(Nc3ccncc3)c2c1 [GSK204919],%Inh,PRKCQ; [1],44%
same,%Inh,PRKD1,92.4%
same,%Inh,PRKD2; [1],98.8%
same,%Inh,PRKD3; [1],100%
same,%Inh,PRKG1; [1],8%
same,%Inh,PRKG2; [1],0%
same,%Inh,PRKR; [1],0%
same,%Inh,PRKX; [1],7%
same,%Inh,PRP4; [1],8%
same,%Inh,PYK2; [1],9%
same,%Inh,QSK; [1],0%
same,%Inh,RAF1; [1],6%
same,%Inh,RET; [1],18%
same,%Inh,RIOK1; [1],24%
same,%Inh,RIOK2; [1],0%
same,%Inh,RIOK3; [1],16%
same,%Inh,RIPK1; [1],0%
same,%Inh,RIPK2; [1],33%
same,%Inh,RIPK4; [1],5%
same,%Inh,RIPK5,0%
